Measured values as given in PubChem BioAssay (NCI).
The panel holds about 79,000 compounds, 15% with a hit somewhere; the sample as a whole holds those more often. A number with no mark means an inactive call. The source made the active and inactive calls. No stated cut-off is given here; in the data, active means growth inhibition above about 70%; inactive means the rest.

Key:
[1] = NCI Yeast Anticancer Drug Screen. Data for the rad50 strain (AID 155);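 further: 0% = growth of vehicle-only cultures of the same strain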; conditions: S. cerevisiae rad50 strain growth inhibition, active compounds read high
In short: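 Cells are treated with compound, grown, and their growth is then scored against vehicle-only cultures of the same repair-deficient yeast strain.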

[2] = NCI Yeast Anticancer Drug Screen. Data for the mec2-1 strain (AID 157); conditions: S. cerevisiae mec2-1 strain, active compounds read high
In short: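 Each compound was tested on mec2-1 yeast, a strain altered in DNA damage repair or cell cycle control. Growth inhibition is reported relative to vehicle.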

[3] = NCI Yeast Anticancer Drug Screen. Data for the sgs1 mgt1 strain (AID 161);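 further: 0% = growth of cultures given vehicle only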; conditions: S. cerevisiae sgs1 mgt1 strain, active compounds read high
In short: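 Read-out: growth inhibition vs vehicle controls. Cells: mutant yeast strain deficient in DNA damage repair.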

[4] = NCI Yeast Anticancer Drug Screen. Data for the cln2 rad14 strain (AID 165);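 further: 0% = growth equal to vehicle treated cultures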; conditions: S. cerevisiae cln2 rad14 strain, active compounds read high
In short: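 Test compounds were added to cln2 rad14 yeast cultures; inhibition of growth was then determined by comparison with vehicle treatment.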

[5] = NCI Yeast Anticancer Drug Screen. Data for the bub3 strain (AID 167); conditions: S. cerevisiae bub3 mutant strain, active compounds read high
In short: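 Part of a panel of yeast mutants defective in DNA damage repair or cell cycle regulation. Each strain is grown with compound, and inhibition is calculated relative to solvent-treated cultures.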

[6] = NCI Yeast Anticancer Drug Screen. Data for the mlh1 rad18 strain (AID 175); conditions: S. cerevisiae mlh1 rad18 strain growth inhibition, active compounds read high
In short: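 Inhibition values reflect reduced growth of mutant yeast versus vehicle-treated controls following compound exposure; the mutations affect DNA damage repair.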

[7] = at 5.0 µM (retest, dose inferred, filed as 0.5)
[8] = at 50.0 µM (retest, dose inferred, filed as 5.0)

Compound | growth inhibition [1, 7] | growth inhibition [1, 8] | growth inhibition ([1]; at 50.0 µM) | growth inhibition [2, 7] | growth inhibition [2, 8] | growth inhibition ([2]; at 50.0 µM) | growth inhibition [3, 7] | growth inhibition [3, 8] | growth inhibition ([3]; at 50.0 µM) | growth inhibition [4, 7] | growth inhibition [4, 8] | growth inhibition ([4]; at 50.0 µM) | growth inhibition [5, 7] | growth inhibition [5, 8] | growth inhibition ([5]; at 50.0 µM) | growth inhibition [6, 7] | growth inhibition [6, 8] | growth inhibition ([6]; at 50.0 µM)
CCCCCCCCCCCCCCCCOC(=O)C[n+]1ccc(C(N)=O)cc1 | -2% | 97% (active) | 98% (active) | -8% | 99% (active) | 98.1% (active) | 21% | 94% (active) | 98.9% (active) | 0% | 72% (active) | 69.3% | -3% | 97% (active) | 93% (active) | 32% | 96% (active) | 98.2% (active)
CN(C)CCCCCNc1c2ccccc2nc2cccc([N+](=O)[O-])c12 | 73% (active) | 95% (active) | 90% (active) | 52% | 97% (active) | 91.2% (active) | 29% | 33% | 89.2% (active) | 37% | 62% | 92.3% (active) | 23% | 47% | 89% (active) | 78% (active) | 96% (active) | 87.7% (active)
CCOC(=O)C(=N\Nc1ccccc1C)/C(C)=N\NC(N)=S | -9% | 37% | 73.5% (active) | 7% | 55% | 48.5% | 15% | 71% (active) | 75.2% (active) | -13% | 20% | 81.1% (active) | 5% | 30% | 73.6% (active) | 18% | 68% | 80.3% (active)
COc1cc(NCC(C#N)C#N)ccc1N=Nc1ccc(Cl)cc1 | -5% | 58% | 86.2% (active) | -2% | 67% | 70.8% (active) | 4% | 72% (active) | 85.3% (active) | -7% | 46% | 76.8% (active) | -23% | 87% (active) | 79.5% (active) | -37% | 81% (active) | 82.7% (active)
Cc1c(C2Cc3ccccc3N2C(=O)/C=C\C(=O)O)c2ccccc2n1C (stereo not given) | 33% | 32% | 74.8% (active) | 25% | 35% | 33.4% | 39% | 34% | 40.4% | 31% | 35% | 53.5% | 38% | 38% | 32.6% | 42% | 35% | 22.4%
Clc1ccc(C(CCOc2ccccc2Br)Cn2ccnc2)c(Cl)c1 (stereo not given) | 89% (active) | 98% (active) | 99.7% (active) | 75% (active) | 99% (active) | 99.7% (active) | 82% (active) | 99% (active) | 99.7% (active) | 68% | 99% (active) | 97% (active) | 89% (active) | 99% (active) | 99.7% (active) | 79% (active) | 99% (active) | 95.3% (active)
CC(CCCOC(c1ccccc1)(c1ccccc1)c1ccccc1)OC(=O)Nc1ccccc1 (stereo not given) | 85% (active) | 85% (active) | 83.9% (active) | 81% (active) | 81% (active) | 85.8% (active) | 63% | 63% | 84% (active) | 92% (active) | 92% (active) | 83% (active) | 69% | 69% | 79.7% (active) | 93% (active) | 93% (active) | 81.5% (active)
COC1CCC(/C(C#N)=C/c2ccco2)CC1 (stereo not given) | 17% | 22% | 61.7% | -5% | 13% | 57.3% | -5% | 26% | 78.2% (active) | 22% | 29% | -0.15% | 38% | 58% | 79.6% (active) | 8% | 49% | 57.1%
CC1(c2ccccc2)Nc2ccccc2C1=Nc1ccccc1 (stereo not given) | -1% | 34% | 93.5% (active) | -4% | 30% | 97.7% (active) | -3% | 54% | 96.3% (active) | -8% | 75% (active) | 97.2% (active) | -7% | 77% (active) | 95.8% (active) | -2% | 86% (active) | 97.3% (active)
O=c1c2ccccc2sc2cccc(NCCCN3CCN(CCCNc4cccc5sc6ccccc6c(=O)c45)CC3)c12 | -1% | 4% | 28.4% | -2% | -3% | -10.7% | 4% | 13% | 3.3% | -3% | -6% | 46% | -2% | -5% | -9.1% | -3% | -65% | 0.6%
